Activity calls are given as the source filed them.

The results in this text go back to PubChem BioAssay.

The subject of test [1] is PRMT1 (protein arginine N-methyltransferase 1). Description: PRMT1 binders on small-molecule microarrays, primary screen, biochemical, small-molecule microarray, 635 nm fluorescence (AID 1088).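 Also: binding of Prmt1 protein to compounds spotted on small-molecule microarray slides.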 As to conditions: small-molecule microarray binding, higher = more signal.
A short description of test [2]: yeast growth modulation, basal conditions, primary screen, YJM789 clinical isolate, OD600, 24 h (AID 1089).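 Also: growth of clinical yeast isolate S. cerevisiae YJM 789 seeded 1000 cells per well; test concentration not given here.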 The conditions noted are these: S. cerevisiae YJM789 growth, higher = more signal, called active from +8 up or from −8 down.
Test [3] is described as follows: fission yeast growth modulation, primary screen, strain 972, OD600, 24 h, no modulator (AID 1090).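 Also: basal condition with compound alone and no growth modifier present; test concentration not given here.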 The conditions noted are these: S. pombe 972 growth, higher = more signal, called active from +8 up or from −8 down.
A short description of test [4]: S. cerevisiae growth modulation with rapamycin, primary screen, strain BY4716, OD600, 96 h (AID 1091). Also: test concentration not given here. As to conditions: higher = more signal, called active from +8 up or from −8 down.
Test [5] concerns the target Torsin-1A-interacting protein 2 (Homo sapiens) (UniProt Q8NFQ8). In words: LULL1 binders on small-molecule microarray, primary screen, cell lysate, human LULL1 lysate, 635/667 nm fluorescence (AID 1092).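 Also: probe is lysate of COS7 cells overexpressing human LULL1; score merges per-feature 667 nm fluorescence with signal-to-noise.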 As to conditions: hLULL1 lysate binding, 635 nm fluorescence, higher = more signal.
The nature of test [6]: E. coli growth modulation, two-sided OD650, primary screen, E. coli filamentation project, strain DRC41, 24 h (AID 1093).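 Also: MC1000 strain lacking acrAB efflux and sulA so SOS filamentation is blocked; test concentration not given here.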 As to conditions: OD650, 24 h, higher = more signal, called active from +8 up or from −8 down.
A short description of test [7]: small-molecule microarray binders of probe aLefty2, primary screen, biochemical, biotinylated probe, 635/667 nm fluorescence (AID 1094).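 Also: score merges spot fluorescence near 667 nm with spot signal-to-noise ratio.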 The conditions noted are these: higher = more signal.
In test [8] the test system is Noggin (protein binding on small-molecule microarray). In words: Noggin binders on small-molecule microarray, primary screen, biochemical, 635/667 nm fluorescence (AID 1095).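 Also: score merges 667 nm feature fluorescence with signal to noise over triplicate slides.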 As to conditions: 635 nm fluorescence, higher = more signal.
Test [9] concerns the target Neurogenic locus notch homolog protein 3 (Homo sapiens) (UniProt Q9UM47). Description: NOTCH3 binders on small-molecule microarray, primary screen, biochemical, 635/667 nm fluorescence (AID 1096). As to conditions: NOTCH3 binding, 635 nm fluorescence, higher = more signal.
The nature of test [10]: small-molecule microarray binders of probe aEGFR, primary screen, biochemical, biotinylated probe, 635/667 nm fluorescence (AID 1097).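 Also: probe is a biotinylated anti-EGFR antibody binding compounds printed on slides; score combines fluorescence near 667 nm and signal to noise of each spot.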 As to conditions: higher = more signal.
The subject of test [11] is Plasmodium falciparum Sir2 (PF13_0152, Sir2A). Description: pfSir2 binders on small-molecule microarrays, primary screen, biochemical, small-molecule microarray, 635 nm fluorescence (AID 1098).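 Also: score merges spot fluorescence intensity with its signal-to-noise ratio.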 As to conditions: small-molecule microarray binding, fluorescence 635 nm; higher = more signal.
The nature of test [12]: small-molecule microarray binders of probe aDKK1, primary screen, biochemical, biotinylated probe, 635/667 nm fluorescence (AID 1099).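 Also: score merges 667nm spot fluorescence with signal to noise across triplicate slides; reference of the scale not given here.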 The conditions noted are these: higher = more signal.
The nature of test [13]: small-molecule microarray binders of probe aCHRDL2, primary screen, biochemical, biotinylated probe, 635/667 nm fluorescence (AID 1100). As to conditions: higher = more signal.
A short description of test [14]: splicing luciferase reporter signal modulators, primary screen, spliceosome inhibition project, cell-based, HEK293, splice +/- reporter (AID 1101).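 Also: HEK293 cells carrying a splicing-competent luciferase reporter gene; test concentration not given here.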 The conditions noted are these: luminescence, 24 h, higher = more signal, called active from +8 up or from −8 down.
Test [15] has as its target Fibroblast growth factor 10 (Homo sapiens) (UniProt O15520). Description: FGF10 binders on small-molecule microarrays, primary screen, biochemical, small-molecule microarray, 635 nm fluorescence (AID 1102). As to conditions: FGF10 binding, fluorescence 635 nm, higher = more signal.
Test [16] deals with glycogen synthase kinase-3 (GSK3A per assay name; protocol says GSK3B). In words: GSK3 binders on small-molecule microarrays, primary screen, biochemical, small-molecule microarray, 635 nm fluorescence, GSK3A (AID 1103). Also: the record names both GSK3A and GSK3B. The conditions noted are these: small-molecule microarray binding, fluorescence 635 nm; higher = more signal.
Test [17] concerns the target Epidermal growth factor receptor (Homo sapiens) (UniProt P00533). Description: EGFR binders on small-molecule microarrays, primary screen, biochemical, small-molecule microarray, 635 nm fluorescence (AID 1104).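 Also: score merges 667 nm emission intensity with spot signal to noise over triplicate slides.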 The conditions noted are these: EGFR binding, higher = more signal.
Test [18] addresses Follistatin-related protein 3 (Homo sapiens) (UniProt O95633). Description: FSTL3 binders on small-molecule microarrays, primary screen, biochemical, small-molecule microarray, 635 nm fluorescence (AID 1105).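 Also: score merges emission near 667 nm and signal to noise per printed spot across three slides.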 The conditions noted are these: FSTL3 binding, higher = more signal.
Test [19] deals with Dickkopf-related protein 1 (Homo sapiens) (UniProt O94907). In words: DKK1 binders on small-molecule microarrays, primary screen, biochemical, small-molecule microarray, 635 nm fluorescence scan (AID 1106).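 Also: score merges emission near 667 nm with signal to noise over three replicate slides.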 As to conditions: DKK1 binding, higher = more signal.
In test [20] the test system is Inhibin beta A chain (activin A). Description: INHBA (activin A) binders on microarrays, primary screen, biochemical, small-molecule microarray, 635 nm fluorescence scan (AID 1107).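 Also: mouse activin A protein probed at 4.33 µg/mL on printed slides; score merges bound-protein fluorescence near 667 nm with spot signal-to-noise.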 As to conditions: small-molecule microarray binding, higher = more signal.

Chain of Neurogenic locus notch homolog protein 3 (Homo sapiens) (Q9UM47 whole entry, looked up): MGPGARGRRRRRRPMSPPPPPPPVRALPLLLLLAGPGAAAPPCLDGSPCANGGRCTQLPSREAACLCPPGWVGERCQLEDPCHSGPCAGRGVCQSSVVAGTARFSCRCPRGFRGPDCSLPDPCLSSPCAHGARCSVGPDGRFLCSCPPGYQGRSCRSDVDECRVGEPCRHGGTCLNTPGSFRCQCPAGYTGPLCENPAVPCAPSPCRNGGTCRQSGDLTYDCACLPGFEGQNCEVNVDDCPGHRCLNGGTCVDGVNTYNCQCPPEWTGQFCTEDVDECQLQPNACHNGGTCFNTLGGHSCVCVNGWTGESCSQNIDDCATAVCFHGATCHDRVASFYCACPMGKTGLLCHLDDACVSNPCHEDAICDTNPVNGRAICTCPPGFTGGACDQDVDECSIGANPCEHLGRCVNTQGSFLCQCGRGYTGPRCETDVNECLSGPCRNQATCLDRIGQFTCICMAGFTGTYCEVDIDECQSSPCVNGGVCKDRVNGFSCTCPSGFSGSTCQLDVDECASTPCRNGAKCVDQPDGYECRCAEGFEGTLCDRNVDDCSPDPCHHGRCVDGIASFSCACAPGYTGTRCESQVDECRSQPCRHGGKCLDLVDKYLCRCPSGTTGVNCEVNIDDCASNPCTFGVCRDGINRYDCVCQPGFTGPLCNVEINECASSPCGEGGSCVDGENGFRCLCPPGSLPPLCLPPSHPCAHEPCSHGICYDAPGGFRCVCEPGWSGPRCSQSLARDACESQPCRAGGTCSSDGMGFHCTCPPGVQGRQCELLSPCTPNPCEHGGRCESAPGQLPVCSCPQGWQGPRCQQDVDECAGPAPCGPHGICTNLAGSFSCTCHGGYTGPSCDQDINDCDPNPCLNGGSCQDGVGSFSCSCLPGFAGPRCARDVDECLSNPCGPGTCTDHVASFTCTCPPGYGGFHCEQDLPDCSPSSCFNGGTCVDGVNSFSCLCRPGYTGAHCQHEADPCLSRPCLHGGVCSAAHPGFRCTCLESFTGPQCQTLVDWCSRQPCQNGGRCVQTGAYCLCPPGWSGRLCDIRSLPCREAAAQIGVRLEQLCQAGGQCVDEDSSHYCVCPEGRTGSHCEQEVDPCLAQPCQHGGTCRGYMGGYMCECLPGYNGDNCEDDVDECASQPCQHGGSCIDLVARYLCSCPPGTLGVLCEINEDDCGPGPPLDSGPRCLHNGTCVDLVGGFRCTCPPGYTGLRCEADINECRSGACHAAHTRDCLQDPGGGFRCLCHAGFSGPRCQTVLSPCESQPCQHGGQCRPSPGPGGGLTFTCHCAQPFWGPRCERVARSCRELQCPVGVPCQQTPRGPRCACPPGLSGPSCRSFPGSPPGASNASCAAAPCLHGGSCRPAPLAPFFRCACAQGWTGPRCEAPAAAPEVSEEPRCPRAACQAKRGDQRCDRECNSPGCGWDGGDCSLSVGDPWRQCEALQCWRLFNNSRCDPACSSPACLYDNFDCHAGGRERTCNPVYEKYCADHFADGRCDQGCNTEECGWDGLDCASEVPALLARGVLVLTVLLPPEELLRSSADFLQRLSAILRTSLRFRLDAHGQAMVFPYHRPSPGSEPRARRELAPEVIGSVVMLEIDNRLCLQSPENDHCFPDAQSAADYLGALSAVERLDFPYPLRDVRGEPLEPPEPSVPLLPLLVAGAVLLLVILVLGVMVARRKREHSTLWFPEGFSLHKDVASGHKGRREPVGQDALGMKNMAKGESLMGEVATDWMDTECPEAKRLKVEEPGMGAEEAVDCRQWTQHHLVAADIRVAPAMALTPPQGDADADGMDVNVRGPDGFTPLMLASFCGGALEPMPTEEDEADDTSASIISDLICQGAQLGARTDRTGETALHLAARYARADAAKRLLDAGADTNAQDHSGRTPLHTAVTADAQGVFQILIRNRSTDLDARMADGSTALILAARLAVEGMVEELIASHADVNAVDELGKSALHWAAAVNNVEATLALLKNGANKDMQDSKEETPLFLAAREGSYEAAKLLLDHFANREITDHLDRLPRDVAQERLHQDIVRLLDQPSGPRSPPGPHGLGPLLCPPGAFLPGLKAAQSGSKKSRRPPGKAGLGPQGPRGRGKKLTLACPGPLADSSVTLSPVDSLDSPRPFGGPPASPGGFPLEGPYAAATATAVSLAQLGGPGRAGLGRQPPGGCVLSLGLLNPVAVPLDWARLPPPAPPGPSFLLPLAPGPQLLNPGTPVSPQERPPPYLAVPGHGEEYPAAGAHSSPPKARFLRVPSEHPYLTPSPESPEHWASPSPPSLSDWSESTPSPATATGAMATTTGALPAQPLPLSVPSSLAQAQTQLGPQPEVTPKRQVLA
Chain of Fibroblast growth factor 10 (Homo sapiens) (O15520 whole entry, looked up): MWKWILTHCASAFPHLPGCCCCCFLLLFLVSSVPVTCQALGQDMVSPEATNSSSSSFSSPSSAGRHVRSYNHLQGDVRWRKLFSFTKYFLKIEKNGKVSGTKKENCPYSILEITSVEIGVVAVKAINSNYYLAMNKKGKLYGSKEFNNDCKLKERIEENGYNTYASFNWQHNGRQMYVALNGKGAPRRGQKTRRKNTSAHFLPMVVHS
Chain of Epidermal growth factor receptor (Homo sapiens) (P00533 whole entry, looked up): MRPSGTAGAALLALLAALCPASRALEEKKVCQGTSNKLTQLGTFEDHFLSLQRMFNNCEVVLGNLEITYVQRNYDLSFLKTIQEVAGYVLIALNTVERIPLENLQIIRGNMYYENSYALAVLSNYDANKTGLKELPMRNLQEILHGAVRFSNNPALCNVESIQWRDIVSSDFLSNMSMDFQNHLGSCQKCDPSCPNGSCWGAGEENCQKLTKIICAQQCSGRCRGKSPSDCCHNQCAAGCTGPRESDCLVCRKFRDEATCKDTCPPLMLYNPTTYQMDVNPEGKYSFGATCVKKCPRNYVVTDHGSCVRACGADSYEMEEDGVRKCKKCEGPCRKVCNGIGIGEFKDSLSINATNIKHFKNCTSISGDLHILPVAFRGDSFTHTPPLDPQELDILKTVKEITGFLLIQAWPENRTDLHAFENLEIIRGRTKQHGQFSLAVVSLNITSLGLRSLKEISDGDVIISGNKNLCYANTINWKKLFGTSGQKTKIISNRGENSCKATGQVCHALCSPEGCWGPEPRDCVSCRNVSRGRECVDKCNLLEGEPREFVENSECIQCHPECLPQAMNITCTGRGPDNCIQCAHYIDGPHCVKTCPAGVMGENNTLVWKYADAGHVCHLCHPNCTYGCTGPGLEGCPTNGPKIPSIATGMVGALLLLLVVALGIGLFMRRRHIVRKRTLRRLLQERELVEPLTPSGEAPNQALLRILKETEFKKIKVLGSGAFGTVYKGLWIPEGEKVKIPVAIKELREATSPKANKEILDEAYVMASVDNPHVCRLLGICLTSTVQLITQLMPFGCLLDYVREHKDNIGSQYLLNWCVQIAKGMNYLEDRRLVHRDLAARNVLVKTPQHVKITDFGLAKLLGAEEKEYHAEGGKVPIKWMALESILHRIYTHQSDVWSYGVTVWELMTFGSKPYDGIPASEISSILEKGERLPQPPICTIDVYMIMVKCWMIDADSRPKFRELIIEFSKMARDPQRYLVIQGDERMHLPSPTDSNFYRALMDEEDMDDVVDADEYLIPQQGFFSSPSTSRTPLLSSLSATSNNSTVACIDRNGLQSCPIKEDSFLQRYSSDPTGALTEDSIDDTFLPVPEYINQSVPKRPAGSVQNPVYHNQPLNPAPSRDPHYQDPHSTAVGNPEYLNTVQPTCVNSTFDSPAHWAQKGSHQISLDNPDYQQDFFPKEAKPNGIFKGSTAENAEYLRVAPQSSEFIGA
Chain of Dickkopf-related protein 1 (Homo sapiens) (O94907 whole entry, looked up): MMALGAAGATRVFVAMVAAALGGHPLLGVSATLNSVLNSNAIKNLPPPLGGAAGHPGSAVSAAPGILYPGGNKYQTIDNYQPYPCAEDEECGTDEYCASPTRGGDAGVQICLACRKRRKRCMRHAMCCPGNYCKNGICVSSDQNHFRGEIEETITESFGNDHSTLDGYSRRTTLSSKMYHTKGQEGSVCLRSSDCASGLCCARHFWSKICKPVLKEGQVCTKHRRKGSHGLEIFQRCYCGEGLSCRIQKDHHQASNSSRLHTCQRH
Chain of Follistatin-related protein 3 (Homo sapiens) (O95633 whole entry, looked up): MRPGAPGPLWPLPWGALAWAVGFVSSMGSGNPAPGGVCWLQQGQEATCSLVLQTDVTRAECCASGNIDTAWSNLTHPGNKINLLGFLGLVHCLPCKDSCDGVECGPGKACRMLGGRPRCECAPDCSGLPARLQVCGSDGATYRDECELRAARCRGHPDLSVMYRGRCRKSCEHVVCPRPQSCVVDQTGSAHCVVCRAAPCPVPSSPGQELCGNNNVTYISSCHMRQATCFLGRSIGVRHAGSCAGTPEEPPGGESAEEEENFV
Chain of Torsin-1A-interacting protein 2 (Homo sapiens) (Q8NFQ8 whole entry, looked up): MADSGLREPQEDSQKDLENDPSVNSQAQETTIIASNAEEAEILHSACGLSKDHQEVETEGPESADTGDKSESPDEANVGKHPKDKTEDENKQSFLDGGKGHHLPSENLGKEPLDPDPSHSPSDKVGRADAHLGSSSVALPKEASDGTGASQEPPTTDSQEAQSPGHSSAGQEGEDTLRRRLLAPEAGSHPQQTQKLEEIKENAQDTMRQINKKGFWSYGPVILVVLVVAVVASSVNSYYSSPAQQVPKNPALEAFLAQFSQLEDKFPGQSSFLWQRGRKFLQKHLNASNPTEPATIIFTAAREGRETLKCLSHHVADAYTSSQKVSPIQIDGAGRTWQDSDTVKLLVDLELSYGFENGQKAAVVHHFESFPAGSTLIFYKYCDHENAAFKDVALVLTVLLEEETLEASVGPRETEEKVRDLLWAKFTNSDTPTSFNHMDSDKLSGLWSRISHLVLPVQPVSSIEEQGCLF

For the compound `CCc1cc2c(nc1CC)CCN(CCC(C)=NOC[C@@H](O)COCc1ccco1)C2`, the composite z-score is 1.54 in test [1]; -1.51 in test [5]; 0.469 in test [7]; 1.68 in [8]; 1.05 in [9]; 0.441 in [10]. Besides, the composite z-score in [11] is 1.54; in [12], 0.0564; in [13], 0.202; in test [15] it was 0.529; in test [16] it was 1.3; in test [17], 1.78. The figures for the composite z-score in test [18], in test [19] and in test [20] were 1.5, 1.7 and 2.1, respectively. In addition, the z-score in [2] was -0.907 (inactive); in [3], -0.871 (inactive); in test [4], -0.935 (inactive); in test [6], 0.903 (inactive); in test [14] it was -0.0287 (inactive).

As for `c1ccc(C2NCCc3c2[nH]c2ccccc32)cc1` (stereo not given), the composite z-score in [1] is -0.339; in [5] it was 0.872; in test [7], -0.126; in test [8], 0.388; in test [9], -0.246; in [10], 0.122. In addition, the composite z-score in test [11] is -0.214; in test [12] it was -0.227; in [13], 0.412; in test [15] it was 0.269; in test [16], -0.704; in [17], 0.112. Further, the composite z-score in [18] was -0.142; in [19] it was 0.0559; in test [20] it was 0.586. The z-score is -0.272 (inactive) in test [2]; -2.36 (inactive) in test [3]; -0.962 (inactive) in [4]; -0.937 (inactive) in test [6]; -0.231 (inactive) in test [14].

For the compound `C[C@H](c1ccccc1)N1C(=O)[C@H]2[C@H]3[C@H](O)[C@H](O)CC(=O)[C@@H]3CC[C@H]2C1=O`, the composite z-score in test [1] is 0.27; in test [5] it was 0.685; in test [7] it was -0.226; in test [8] it was 0.245; in test [9] it was 0.419; in test [10] it was 0.221. The composite z-score in test [11] is -0.0226; in [12], -0.0352; in [13] it was -0.394; in [15], 0.615; in [16] it was -0.0137; in test [17], 0.268. For the same compound, the composite z-score in test [18] is 0.344; in test [19] it was 0.822; in test [20] it was -1.79. Further, the z-score is -0.228 (inactive) in test [2]; -0.522 (inactive) in [3]; -0.478 (inactive) in test [4]; -0.417 (inactive) in test [6]; 0.737 (inactive) in test [14].

As for `COc1ccc(COC(=O)NN=C2C[C@@H](O)[C@@H](O)[C@@H]3[C@@H]4C(=O)N(c5ccc(F)cc5F)C(=O)[C@@H]4CC[C@@H]23)cc1`, the composite z-score in test [1] is -1.42; in test [5] it was -0.524; in test [7], 0.0215; in test [8], -0.0901; in test [9] it was 0.14; in [10] it was -0.117. Also, the composite z-score in [11] is 0.911; in [12] it was 0.262; in test [13] it was 1.18; in test [15], -0.665; in test [16] it was -1.53; in [17], -0.076. Further, the composite z-score is -0.267 in test [18], -0.69 in [19] and 0.532 in [20]. Further, the z-score in [2] was 0.935 (inactive); in [3], -0.423 (inactive); in [4], 0.0088 (inactive); in test [6] it was 0.488 (inactive); in test [14], 0.3 (inactive).

As for `CCCC[C@@H]1C[C@H]1[C@@H](NS(=O)(=O)c1cccc2cccnc12)c1ccc(-c2ccccc2)cc1`, the composite z-score is -1.42 in [1]; 1.26 in test [5]; 0.0141 in test [7]; -0.696 in test [8]; 0.32 in test [9]; -0.0728 in test [10]. Also, the composite z-score in test [11] was -0.383; in [12] it was 0.583; in test [13], 1.09; in test [15], 0.0068; in test [16], -0.356; in [17] it was -1.26. The composite z-score in test [18] is -0.417; in test [19], -0.475; in test [20], 0.76. Also, the z-score in test [2] was 0.0994 (inactive); in test [3], 1.16 (inactive); in test [4], 0.676 (inactive); in test [6], -0.781 (inactive); in test [14], 1.19 (inactive).
